Test results taken from PubChem BioAssay AID1159580 (chemical genetic matrix, 2015).
Values joined by “and” are separate entries in the source; they are usually repeats but may differ in a detail not shown here. Identical values can stand only once. Hit rate of the full screen: of about 5,500 compounds, about 2,000 (36%) were called active. Another 18% or so got no clear call; they are omitted. Cut-off read from the data, not from the text of the source: active = normalized growth mostly below about 0.91 (no sharp cut-off); inconclusive = no clear call, values can overlap the other calls; inactive = mostly above about 0.92. The list shows a part of the results.

Experiment: chemical genetic growth profiling, strain panel (AID 1159580);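 note: tested at 20 µM; growth read once vehicle control cultures reached saturation at 30 °C; 1 = growth at the plate median or of vehicle wells; lower values mean less growth of the strain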
Conditions: S. cerevisiae deletion strains, growth OD
[1] = locus YBR229C, strain ROT2, stronger effect = lower value
[2] = locus YDL101C, strain DUN1, stronger effect = lower value
[3] = locus YDR150W, strain NUM1, stronger effect = lower value
[4] = locus YEL061C, strain CIN8, stronger effect = lower value
[5] = locus YGR078C, strain PAC10, stronger effect = lower value
[6] = locus YHR030C, strain SLT2, stronger effect = lower value
[7] = locus YJR043C, strain POL32, stronger effect = lower value
[8] = locus YKL190W, strain CNB1, stronger effect = lower value
[9] = locus YLR039C, strain RIC1, stronger effect = lower value
[10] = locus YLR262C, strain YPT6, stronger effect = lower value
[11] = locus YMR263W, strain SAP30, stronger effect = lower value
[12] = locus YNL153C, strain GIM3, stronger effect = lower value
[13] = locus YPL055C, strain LGE1, stronger effect = lower value

Measured: normalized growth

CC(C)N(Cc1ccc(N(C)C)cc1)S(=O)(=O)c1cc(Cl)c(Cl)cc1Cl
inactive: locus YAL013W, strain DEP1, stronger effect = lower value 1 | [1] 1.01 | [2] 1.03 | locus YDL134C, strain PPH21, stronger effect = lower value 1.01 | [3] 1.01 | [4] 0.986 | [5] 1.02 | [6] 1.07 | locus YHR087W, strain rtc3, stronger effect = lower value 1 | [7] 1.01 | locus YJR075W, strain HOC1, stronger effect = lower value 1.02 | [8] 1.01 | [9] 1.01 | locus YLR058C, strain SHM2 (second series), stronger effect = lower value 1 | locus YLR085C, strain ARP6, stronger effect = lower value 1.06 | [10] 0.999 | locus YML094W, strain GIM5, stronger effect = lower value 1.02 | locus YMR219W, strain ESC1, stronger effect = lower value 1 | [11] 1.02 | locus YNL128W, strain TEP1, stronger effect = lower value 1.02 | [12] 1.03 | locus YNL298W, strain CLA4 (second series), stronger effect = lower value 1.03 | locus YNL322C, strain KRE1, stronger effect = lower value 1.01 | locus YNR030W, strain Alg12, stronger effect = lower value 1.04 | locus YOL006C, strain TOP1, stronger effect = lower value 1.08 | [13] 1 | locus YPL241C, strain CIN2, stronger effect = lower value 1.04 | locus YPR135W, strain CTF4, stronger effect = lower value 1.1

CC(=O)c1c(O)c(C)c(O)c2c1OC1=CC(=O)C(C(C)=O)C(=O)C12C (stereo not drawn)
1.01 (inactive) and 0.142 (active): [6]
inactive: locus YAL030W, strain snc1, stronger effect = lower value 0.938 | locus YBL061C, strain skt5, stronger effect = lower value 0.966 | locus YBR021W, strain FUR4, stronger effect = lower value 1.01 | locus YBR023C, strain chs3, stronger effect = lower value 0.978 | locus YBR171W, strain sec66, stronger effect = lower value 0.933 | [1] 1.01 | locus YBR231C, strain swc5, stronger effect = lower value 0.963 | locus YBR279W, strain paf1, stronger effect = lower value 1.01 | locus YCL016C, strain dcc1, stronger effect = lower value 0.987 | locus YCL029C, strain bik1, stronger effect = lower value 0.976 | locus YCL069W, strain vba3, stronger effect = lower value 0.957 | locus YDL005C, strain med2, stronger effect = lower value 0.985 | locus YDL035C, strain GPR1, stronger effect = lower value 1.01 | locus YDL040C, strain nat1, stronger effect = lower value 0.991 | locus YDL074C, strain BRE1, stronger effect = lower value 0.987 | [2] 1.01 | locus YDR001C, strain nth1, stronger effect = lower value 0.96 | locus YDR069C, strain doa4, stronger effect = lower value 0.98 | locus YDR137W, strain rgp1, stronger effect = lower value 0.972 | [3] 1.01 | locus YDR162C, strain NBP2, stronger effect = lower value 1.03 | locus YDR297W, strain sur2, stronger effect = lower value 0.962 | locus YDR318W, strain mcm21, stronger effect = lower value 0.981 | locus YDR334W, strain swr1, stronger effect = lower value 0.953 | locus YDR388W, stronger effect = lower value 0.976 | locus YEL037C, strain rad23, stronger effect = lower value 0.948 | [4] 1.01 | locus YER016W, strain bim1, stronger effect = lower value 1 | locus YER110C, stronger effect = lower value 0.988 | locus YER111C, strain swi4, stronger effect = lower value 0.919 | locus YER155C, strain BEM2 (second series), stronger effect = lower value 0.868 | locus YER155C, strain BEM2, stronger effect = lower value 1.01 | locus YER167W, strain BCK2, stronger effect = lower value 1.01 | locus YFR010W, strain ubp6, stronger effect = lower value 0.901 | locus YGL167C, strain pmr1, stronger effect = lower value 1.01 | locus YGL173C, strain kem1, stronger effect = lower value 0.992 | locus YGL227W, strain vid30, stronger effect = lower value 0.946 | locus YGL240W, strain doc1, stronger effect = lower value 0.894 | locus YGL248W, strain PDE1, stronger effect = lower value 1.02 | [5] 1.02 | locus YGR135W, strain pre9, stronger effect = lower value 0.946 | locus YGR252W, strain gcn5, stronger effect = lower value 0.945 | locus YHR013C, strain ard1, stronger effect = lower value 1 | locus YHR027C, strain rpn1, stronger effect = lower value 0.983 | locus YHR079C, strain IRE1 (second series), stronger effect = lower value 0.986 | locus YHR094C, strain hxt1, stronger effect = lower value 0.984 | locus YHR129C, strain ARP1, stronger effect = lower value 1.02 | locus YHR200W, strain rpn10, stronger effect = lower value 0.932 | locus YIL066C, strain RNR3, stronger effect = lower value 1.02 | locus YIL073C, strain SPO22, stronger effect = lower value 1.03 | locus YIR030C, strain dcg1, stronger effect = lower value 0.975 | locus YJL095W, strain BCK1 (second series), stronger effect = lower value 0.964 | locus YJL115W, strain asf1, stronger effect = lower value 0.947 | locus YJL134W, strain LCB3, stronger effect = lower value 1.01 | locus YJL154C, strain vps35, stronger effect = lower value 0.979 | locus YJL166W, strain qcr8, stronger effect = lower value 0.913 | locus YJL168C, strain set2, stronger effect = lower value 0.972 | locus YJL187C, strain SWE1 (second series), stronger effect = lower value 1.01 | locus YJL187C, strain SWE1, stronger effect = lower value 0.972 | [7] 1.01 | locus YKL068W, stronger effect = lower value 1.01 | locus YKL160W, strain elf1, stronger effect = lower value 0.977 | [8] 1.01 | locus YKR026C, strain gcn3, stronger effect = lower value 0.938 | locus YKR091W, strain srl3, stronger effect = lower value 0.942 | locus YLL001W, strain dnm1, stronger effect = lower value 0.933 | locus YLL041C, strain sdh2, stronger effect = lower value 0.936 | [9] 1.01 | locus YLR058C, strain SHM2, stronger effect = lower value 1.01 | locus YLR102C, strain apc9, stronger effect = lower value 0.99 | [10] 1.03 | locus YLR268W, strain sec22, stronger effect = lower value 0.932 | locus YLR320W, strain mms22, stronger effect = lower value 0.907 | locus YLR330W, strain CHS5, stronger effect = lower value 1.01 | locus YLR342W, strain FKS1 (second series), stronger effect = lower value 0.946 | locus YLR342W, strain FKS1, stronger effect = lower value 0.93 | locus YLR357W, strain rsc2, stronger effect = lower value 0.886 | locus YLR371W, strain rom2, stronger effect = lower value 0.998 | locus YLR384C, strain iki3, stronger effect = lower value 0.957 | locus YML016C, strain PPZ1, stronger effect = lower value 1.01 | locus YML032C, strain rad52, stronger effect = lower value 0.953 | locus YML124C, strain tub3, stronger effect = lower value 0.96 | locus YMR078C, strain ctf18, stronger effect = lower value 0.976 | locus YMR223W, strain ubp8, stronger effect = lower value 0.958 | [11] 1.01 | locus YMR307W, strain GAS1, stronger effect = lower value 0.956 | locus YNL067W, strain RPL9B, stronger effect = lower value 1.02 | [12] 1.01 | locus YNL233W, strain BNI4, stronger effect = lower value 1.03 | locus YNL248C, strain rpa49, stronger effect = lower value 0.925 | locus YNL307C, strain MCK1, stronger effect = lower value 0.971 | locus YNR049C, strain mso1, stronger effect = lower value 0.962 | locus YOL012C, strain htz1 1.07 | locus YOL147C, strain pex11, stronger effect = lower value 0.968 | locus YOR061W, strain CKA2, stronger effect = lower value 1.02 | locus YOR069W, strain VPS5, stronger effect = lower value 1.01 | locus YOR070C, strain gyp1, stronger effect = lower value 0.966 | locus YOR080W, strain dia2, stronger effect = lower value 0.975 | locus YOR136W, strain idh2, stronger effect = lower value 0.976 | locus YOR270C, strain vph1, stronger effect = lower value 1.08 | locus YOR316C, strain cot1, stronger effect = lower value 0.989 | locus YPL051W, strain arl3, stronger effect = lower value 0.938 | [13] 0.999 | locus YPL106C, strain sse1, stronger effect = lower value 0.86 | locus YPR119W, strain clb2, stronger effect = lower value 0.964 | locus YPR163C, strain tif3, stronger effect = lower value 0.968 | locus YPR167C, strain met16, stronger effect = lower value 0.944
active: locus YAL021C, strain ccr4, stronger effect = lower value 0.816 | locus YAL026C, strain drs2, stronger effect = lower value 0.812 | locus YBR009C, strain hhf1, stronger effect = lower value 0.739 | locus YCL011C, strain gbp2, stronger effect = lower value 0.672 | locus YCL061C, strain MRC1, stronger effect = lower value 0.858 | locus YCR088W, strain abp1, stronger effect = lower value 0.872 | locus YDL185W, strain tfp1, stronger effect = lower value 0.506 | locus YDL192W, strain arf1, stronger effect = lower value 0.852 | locus YDR101C, strain arx1, stronger effect = lower value 0.89 | locus YDR159W, strain sac3, stronger effect = lower value 0.762 | locus YDR195W, strain ref2 0.799 | locus YDR335W, strain msn5, stronger effect = lower value 0.752 | locus YDR392W, strain spt3, stronger effect = lower value 0.526 | locus YDR502C, strain sam2, stronger effect = lower value 0.853 | locus YEL003W, strain gim4, stronger effect = lower value 0.787 | locus YEL061C, strain CIN8 (second series), stronger effect = lower value 0.895 | locus YER015W, strain faa2, stronger effect = lower value 0.912 | locus YGL078C, strain dbp3, stronger effect = lower value 0.567 | locus YGL086W, strain mad1, stronger effect = lower value 0.909 | locus YGL253W, strain hxk2, stronger effect = lower value 0.892 | locus YHR079C, strain IRE1, stronger effect = lower value 0.133 | locus YHR142W, strain chs7, stronger effect = lower value 0.82 | locus YIL125W, strain kgd1, stronger effect = lower value 0.365 | locus YJL092W, strain hpr5, stronger effect = lower value 0.908 | locus YJL129C, strain trk1, stronger effect = lower value 0.684 | locus YJL164C, strain tpk1, stronger effect = lower value 0.84 | locus YJR066W, strain TOR1, stronger effect = lower value 0.465 | locus YKL009W, strain mrt4, stronger effect = lower value 0.387 | locus YKL085W, strain MDH1 (second series), stronger effect = lower value 0.275 | locus YKL085W, strain MDH1, stronger effect = lower value 0.275 | locus YKR001C, strain vps1, stronger effect = lower value 0.813 | locus YLL026W, stronger effect = lower value 0.925 | locus YLR027C, strain aat2, stronger effect = lower value 0.796 | locus YLR113W, strain HOG1, stronger effect = lower value 0.186 | locus YLR221C, strain rsa3, stronger effect = lower value 0.781 | locus YLR258W, strain gsy2, stronger effect = lower value 0.889 | locus YLR262C, strain YPT6 (second series), stronger effect = lower value 0.723 | locus YLR370C, strain arc18, stronger effect = lower value 0.9 | locus YLR418C, strain cdc73, stronger effect = lower value 0.694 | locus YML120C, strain ndi1, stronger effect = lower value 0.439 | locus YMR058W, strain fet3, stronger effect = lower value 0.834 | locus YMR125W, strain sto1, stronger effect = lower value 0.875 | locus YMR129W, stronger effect = lower value 0.911 | locus YMR205C, strain PFK2, stronger effect = lower value 0.759 | locus YMR231W, strain pep5, stronger effect = lower value 0.169 | locus YNL071W, strain lat1, stronger effect = lower value 0.907 | locus YNL183C, strain NPR1, stronger effect = lower value 0.693 | locus YNL209W, strain ssb2, stronger effect = lower value 0.924 | locus YNL250W, strain rad50, stronger effect = lower value 0.328 | locus YNL271C, strain bni1, stronger effect = lower value 0.773 | locus YNL298W, strain CLA4, stronger effect = lower value 0.332 | locus YNL322C, strain KRE1 (second series), stronger effect = lower value 0.83 | locus YNR052C, strain pop2, stronger effect = lower value 0.876 | locus YOR001W, strain rrp6, stronger effect = lower value 0.672 | locus YOR083W, strain WHI5, stronger effect = lower value 0.859 | locus YOR106W, strain vam3, stronger effect = lower value 0.254 | locus YOR144C, strain elg1, stronger effect = lower value 0.898 | locus YOR184W, strain ser1, stronger effect = lower value 0.723 | locus YOR231W, strain MKK1, stronger effect = lower value 0.127 | locus YOR265W, strain rbl2, stronger effect = lower value 0.928 | locus YOR290C, strain snf2, stronger effect = lower value 0.644 | locus YPL078C, strain atp4, stronger effect = lower value 0.873 | locus YPL240C, strain hsp82, stronger effect = lower value 0.894 | locus YPL256C, strain CLN2, stronger effect = lower value 0.189 | locus YPR141C, strain kar3, stronger effect = lower value 0.888 | strain wtn01, stronger effect = lower value 0.841
1.03 (inactive) and 0.13 (active): locus YJL095W, strain BCK1, stronger effect = lower value
